Screens deposited in PubChem by National Center for Advancing Translational Sciences (NCATS).
ERK EGF inh: qHTS Assay for Inhibitors of the ERK Signaling Pathway using a Homogeneous Screening Assay; Stimulation with EGF; 130,000 tested, 0.41% active; Potency, µM (series often up to 11.5 µM), without a hit: top-dose activity change, negative = inhibition, usual class: inhibitors; HEK293-V1b, EGF-stimulated phospho-ERK AlphaScreen; AID 1454, 2008;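 note: potency is the fitted concentration of half-maximal effect; plate controls were stimulated vehicle wells for no effect and unstimulated vehicle basal for full effect; nearly all actives have a fitted effect of over 55% in size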
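Compounds are titrated over HEK293-V1b cells kept overnight in 1% FBS. After 30 min at 37C, EGF (25 nM final) triggers ERK phosphorylation for 5 min, measured by AlphaScreen in lysates.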
ERK pERK EGF: Confirmation Concentration-Response Assay for Inhibitors of the ERK Signaling Pathway using a Homogeneous Screening Assay; Stimulation with EGF; AID 1725, 2009; 60 tested, 60% active; shares compounds with ERK EGF inh; HEK293 EGF-stimulated ERK phosphorylation, AlphaScreen; Potency, µM (titrated, usually from 57.5 µM), for inactives: at the highest dose activity change, negative = inhibition, usual class: inhibitors
cRaf kinase inh: Assay for Inhibitors of the ERK Signaling Pathway using a Homogeneous Screening Assay: c-Raf Inhibition. shares compounds with ERK EGF inh. c-Raf kinase inhibition, homogeneous biochemical assay. activity change, negative = inhibition, % at 76.9 µM. 70 tested, under 10 active. AID 1728, 2009
MEK1 kinase inh: Assay for Inhibitors of the ERK Signaling Pathway using a Homogeneous Screening Assay: MEK Inhibition. 70 tested, under 10 active. Potency, µM (doses to about 76.9 µM), without a hit: top-dose activity change, negative = inhibition, usual class: inhibitors. shares compounds with ERK EGF inh. homogeneous MEK kinase activity assay, ERK pathway
Target sequence (Q02750 whole entry, looked up): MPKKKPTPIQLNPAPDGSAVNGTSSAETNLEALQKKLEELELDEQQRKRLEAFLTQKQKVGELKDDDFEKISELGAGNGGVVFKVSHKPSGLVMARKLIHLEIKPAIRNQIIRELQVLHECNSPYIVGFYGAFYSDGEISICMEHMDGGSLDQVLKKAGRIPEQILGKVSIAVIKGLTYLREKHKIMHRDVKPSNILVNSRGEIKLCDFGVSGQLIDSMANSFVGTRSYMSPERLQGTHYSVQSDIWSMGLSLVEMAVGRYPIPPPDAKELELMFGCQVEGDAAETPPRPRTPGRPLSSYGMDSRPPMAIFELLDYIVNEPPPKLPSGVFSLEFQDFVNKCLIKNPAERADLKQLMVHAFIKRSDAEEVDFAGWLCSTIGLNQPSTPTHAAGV
Starred values were filed as active, the others as inactive; ? = inconclusive; [ ] = remark or other dose. Many of the other results were omitted from the sample, so hits are more common in it than they were. Calls come from the whole dose curve; as a rule, active = well fitted curve in the direction sought with a large enough effect; inconclusive = small, poorly fitted or top-dose-only effect, or another doubt; inactive = no such curve, though single readings can be large; an effect the other way counts as inactive or inconclusive.

SMILES | ERK EGF inh | others
C=C[C@@]1(C)CC[C@H](O)[C@H]2C(=O)CCC[C@@H]21 | -4%
Cc1cccc(CNc2cc(-c3cccc(NS(C)(=O)=O)c3)ncn2)c1 | 17%
Cn1cccc1C(=O)N1CCC2(CCN(Cc3nccs3)CC2)CC1 | 8%
Cc1ccc(/C=C2\C(=O)Nc3ccccc32)o1 | 4%
COC(C)(C)CCCC(C)C/C=C/C(C)=C/C(=O)O (stereo not drawn) | 1%
COc1cc2ncnc(Nc3cccc(Cl)c3)c2cc1OC | 0.25µM* | ERK pERK EGF=0.2µM*;cRaf kinase inh=?;MEK1 kinase inh=-15%
COc1ccc(-c2nn(-c3ccccc3)cc2/C=N/NC(=S)NC(C)C)cc1OC | -7%
CCN(CC)CCn1c(-c2ccccc2)nc2c(NCCOC)nc(C)nc21 | -5%
COC(=O)C1(C(=O)OC)CC2=C[C@H](CC2=O)Cc2ccccc2[C@@H]1C[N+](=O)[O-] | -11%
c1cncc(CNc2ncnc3sc4c(c23)CCC4)c1 | -14%[57.5 µM]
COc1ccccc1NS(=O)(=O)c1cccc(C(=O)N/N=C/c2c(C)nn(-c3ccccc3)c2N2CCCC2)c1 | 5%
